Assay results published in PubChem BioAssay AID1159580 (chemical genetic matrix, 2015).
The whole screen tested about 5,500 compounds, of which about 2,000 (36%) were called active. About 18% were inconclusive and are not listed. No stated cut-off is given here; in the data, active means normalized growth mostly below about 0.91 (no sharp cut-off); inconclusive means no clear call, values can overlap the other calls; inactive means mostly above about 0.92. The list shows a part of the results.

Experiment: chemical genetic growth profiling, strain panel (AID 1159580);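 further: tested at 20 µM; growth read once vehicle control cultures reached saturation at 30 °C; 1 = growth at the plate median or of vehicle wells; lower values mean less growth of the strain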
Conditions: growth OD

Measured: normalized growth

CC(=O)OCC(=O)[C@@]1(O)CCC2C3CC[C@@H]4C[C@H](OC(C)=O)CC[C@]4(C)C3C(=O)C[C@@]21C (some centres not stated)
inactive: S. cerevisiae deletion strains, locus YBR021W, strain FUR4, active compounds read low 0.972 | S. cerevisiae deletion strains, locus YBR229C, strain ROT2, active compounds read low 0.997 | S. cerevisiae deletion strains, locus YCL029C, strain bik1, active compounds read low 1.03 | S. cerevisiae deletion strains, locus YDL035C, strain GPR1, active compounds read low 0.989 | S. cerevisiae deletion strains, locus YDL074C, strain BRE1, active compounds read low 0.993 | S. cerevisiae deletion strains, locus YDL101C, strain DUN1, active compounds read low 1.01 | S. cerevisiae deletion strains, locus YDL185W, strain tfp1, active compounds read low 1.02 | S. cerevisiae deletion strains, locus YDL192W, strain arf1, active compounds read low 1.01 | S. cerevisiae deletion strains, locus YDR101C, strain arx1, active compounds read low 1.01 | S. cerevisiae deletion strains, locus YDR150W, strain NUM1, active compounds read low 0.994 | S. cerevisiae deletion strains, locus YDR162C, strain NBP2, active compounds read low 0.987 | S. cerevisiae deletion strains, locus YDR318W, strain mcm21, active compounds read low 1 | S. cerevisiae deletion strains, locus YDR388W, active compounds read low 1.01 | S. cerevisiae deletion strains, locus YDR502C, strain sam2, active compounds read low 1 | S. cerevisiae deletion strains, locus YEL061C, strain CIN8, active compounds read low 0.971 | S. cerevisiae deletion strains, locus YER110C, active compounds read low 1.01 | S. cerevisiae deletion strains, locus YER155C, strain BEM2, active compounds read low 0.994 | S. cerevisiae deletion strains, locus YER167W, strain BCK2, active compounds read low 0.961 | S. cerevisiae deletion strains, locus YGL078C, strain dbp3, active compounds read low 1 | S. cerevisiae deletion strains, locus YGL086W, strain mad1, active compounds read low 1.01 | S. cerevisiae deletion strains, locus YGL248W, strain PDE1, active compounds read low 1.01 | S. cerevisiae deletion strains, locus YGR135W, strain pre9, active compounds read low 1 | S. cerevisiae deletion strains, locus YGR252W, strain gcn5, active compounds read low 0.991 | S. cerevisiae deletion strains, locus YHR030C, strain SLT2, active compounds read low 1 | S. cerevisiae deletion strains, locus YHR079C, strain IRE1 (second series), active compounds read low 1.01 | S. cerevisiae deletion strains, locus YHR094C, strain hxt1, active compounds read low 1.01 | S. cerevisiae deletion strains, locus YHR129C, strain ARP1, active compounds read low 0.996 | S. cerevisiae deletion strains, locus YHR200W, strain rpn10, active compounds read low 1.02 | S. cerevisiae deletion strains, locus YIL066C, strain RNR3, active compounds read low 1 | S. cerevisiae deletion strains, locus YIL073C, strain SPO22, active compounds read low 1.05 | S. cerevisiae deletion strains, locus YIL125W, strain kgd1, active compounds read low 1 | S. cerevisiae deletion strains, locus YIR030C, strain dcg1, active compounds read low 0.999 | S. cerevisiae deletion strains, locus YJL095W, strain BCK1, active compounds read low 1 | S. cerevisiae deletion strains, locus YJL134W, strain LCB3, active compounds read low 1 | S. cerevisiae deletion strains, locus YJL168C, strain set2, active compounds read low 1.01 | S. cerevisiae deletion strains, locus YJL187C, strain SWE1 (second series), active compounds read low 0.999 | S. cerevisiae deletion strains, locus YJR043C, strain POL32, active compounds read low 0.995 | S. cerevisiae deletion strains, locus YKL009W, strain mrt4, active compounds read low 0.988 | S. cerevisiae deletion strains, locus YKL068W, active compounds read low 1.01 | S. cerevisiae deletion strains, locus YKL085W, strain MDH1 (second series), active compounds read low 1.01 | S. cerevisiae deletion strains, locus YKL085W, strain MDH1, active compounds read low 1.01 | S. cerevisiae deletion strains, locus YKL190W, strain CNB1, active compounds read low 0.997 | S. cerevisiae deletion strains, locus YKR001C, strain vps1, active compounds read low 1.01 | S. cerevisiae deletion strains, locus YLR039C, strain RIC1, active compounds read low 1.02 | S. cerevisiae deletion strains, locus YLR058C, strain SHM2, active compounds read low 0.993 | S. cerevisiae deletion strains, locus YLR102C, strain apc9, active compounds read low 1.01 | S. cerevisiae deletion strains, locus YLR262C, strain YPT6, active compounds read low 1.03 | S. cerevisiae deletion strains, locus YLR268W, strain sec22, active compounds read low 1.03 | S. cerevisiae deletion strains, locus YLR330W, strain CHS5, active compounds read low 1 | S. cerevisiae deletion strains, locus YLR342W, strain FKS1 (second series), active compounds read low 1.01 | S. cerevisiae deletion strains, locus YLR371W, strain rom2, active compounds read low 1 | S. cerevisiae deletion strains, locus YLR418C, strain cdc73, active compounds read low 1.01 | S. cerevisiae deletion strains, locus YML016C, strain PPZ1, active compounds read low 1.01 | S. cerevisiae deletion strains, locus YML032C, strain rad52, active compounds read low 1 | S. cerevisiae deletion strains, locus YML124C, strain tub3, active compounds read low 1.01 | S. cerevisiae deletion strains, locus YMR078C, strain ctf18, active compounds read low 1.02 | S. cerevisiae deletion strains, locus YMR223W, strain ubp8, active compounds read low 1.02 | S. cerevisiae deletion strains, locus YMR263W, strain SAP30, active compounds read low 0.995 | S. cerevisiae deletion strains, locus YMR307W, strain GAS1, active compounds read low 0.99 | S. cerevisiae deletion strains, locus YNL067W, strain RPL9B, active compounds read low 1 | S. cerevisiae deletion strains, locus YNL153C, strain GIM3, active compounds read low 1 | S. cerevisiae deletion strains, locus YNL233W, strain BNI4, active compounds read low 0.995 | S. cerevisiae deletion strains, locus YNL250W, strain rad50, active compounds read low 1.02 | S. cerevisiae deletion strains, locus YNL271C, strain bni1, active compounds read low 1.01 | S. cerevisiae deletion strains, locus YNL298W, strain CLA4, active compounds read low 1.01 | S. cerevisiae deletion strains, locus YNL307C, strain MCK1, active compounds read low 1.02 | S. cerevisiae deletion strains, locus YNL322C, strain KRE1, active compounds read low 0.998 | S. cerevisiae deletion strains, locus YNR052C, strain pop2, active compounds read low 1.01 | S. cerevisiae deletion strains, locus YOL012C, strain htz1 1 | S. cerevisiae deletion strains, locus YOL147C, strain pex11, active compounds read low 1.01 | S. cerevisiae deletion strains, locus YOR061W, strain CKA2, active compounds read low 1.01 | S. cerevisiae deletion strains, locus YOR069W, strain VPS5, active compounds read low 0.996 | S. cerevisiae deletion strains, locus YOR136W, strain idh2, active compounds read low 1.02 | S. cerevisiae deletion strains, locus YOR144C, strain elg1, active compounds read low 1.02 | S. cerevisiae deletion strains, locus YOR184W, strain ser1, active compounds read low 1.01 | S. cerevisiae deletion strains, locus YOR316C, strain cot1, active compounds read low 1.01 | S. cerevisiae deletion strains, locus YPR119W, strain clb2, active compounds read low 1 | S. cerevisiae deletion strains, locus YPR141C, strain kar3, active compounds read low 1.02 | S. cerevisiae deletion strains, locus YPR163C, strain tif3, active compounds read low 1.02 | S. cerevisiae deletion strains, locus YPR167C, strain met16, active compounds read low 1.02 | S. cerevisiae deletion strains, strain wtn01, active compounds read low 1.02 | S. cerevisiae strains, strain wild type, active compounds read low 0.986
